GDH-TPI counter: GDH-TPI coupling enzyme inhibitors, primary screen, artefact control for M. tuberculosis FBA inhibitor project, biochemical, absorbance, full deck. GDH-TPI coupled enzyme counterscreen, NADH absorbance. 360,000 tested, 1.2% active. AID 588335, 2011. inhibition, % at 4.8 µM
Mtb FBA inh: Mtb FBA enzyme inhibitors, primary screen, biochemical, fluorescence, strain H37Rv | AID 588726, 2011 | Fructose-bisphosphate aldolase (Mycobacterium tuberculosis (strain ATCC 25618 / H37Rv)), … | 360,000 tested, 2.3% active | purified M. tuberculosis FBA, fluorescence read-out | inhibition, % at 1 µM; in the data active means inhibition above about 27%
CCHFV vOTU inh: CCHFV vOTU protease inhibitors, primary screen, biochemical, Pep-AMC substrate, fluorescence. 370,000 tested, 0.55% active. AID 651958, 2012. Crimean-Congo hemorrhagic fever virus L polyprotein viral ovarian tumor (vOTU) protease …. inhibition, % at 11.5 µM
RecA splice inh: Mtb RecA intein splicing inhibitors, primary screen, biochemical, fluorescence, HTS; Protein RecA (Mycobacterium tuberculosis (strain ATCC 25618 / H37Rv)), P9WHJ3; cell-free RecA intein splicing; inhibition, % (no concentration beside the values); 290,000 tested, 0.75% active; AID 2221, 2009; in the data active means inhibition above about 30%
Target sequence (P9WHJ3 whole entry, looked up, canonical isoform): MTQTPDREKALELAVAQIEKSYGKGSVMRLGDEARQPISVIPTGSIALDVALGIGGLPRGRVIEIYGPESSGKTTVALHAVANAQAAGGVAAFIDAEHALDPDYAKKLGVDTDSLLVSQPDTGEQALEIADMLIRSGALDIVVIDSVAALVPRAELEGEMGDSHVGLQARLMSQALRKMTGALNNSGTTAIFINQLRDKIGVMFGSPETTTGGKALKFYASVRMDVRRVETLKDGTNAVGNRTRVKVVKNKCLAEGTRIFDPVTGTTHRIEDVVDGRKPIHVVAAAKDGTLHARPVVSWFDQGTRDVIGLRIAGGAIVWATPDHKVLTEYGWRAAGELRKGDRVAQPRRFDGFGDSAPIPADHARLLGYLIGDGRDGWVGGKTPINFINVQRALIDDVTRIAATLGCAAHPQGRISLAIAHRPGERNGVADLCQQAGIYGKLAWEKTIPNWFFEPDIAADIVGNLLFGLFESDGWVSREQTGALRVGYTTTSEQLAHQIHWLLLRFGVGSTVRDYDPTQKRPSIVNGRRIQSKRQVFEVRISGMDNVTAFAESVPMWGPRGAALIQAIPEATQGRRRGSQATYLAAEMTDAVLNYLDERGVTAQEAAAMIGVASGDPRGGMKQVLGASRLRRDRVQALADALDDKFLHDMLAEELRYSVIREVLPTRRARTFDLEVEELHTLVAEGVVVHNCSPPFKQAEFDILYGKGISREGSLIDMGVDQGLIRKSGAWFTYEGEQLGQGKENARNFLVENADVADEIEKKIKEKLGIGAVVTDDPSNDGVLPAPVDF
GFP chromophore: counter-screen: blocks GFP chromophore formation, dose response, counter-screen, biochemical, fluorescence, homogeneous | shares compounds with RecA splice inh | cell-free GFP chromophore formation | 2,100 tested, 83% active | AID 434968, 2010 | EC50, µM; call rule not given here
Numbers stand for hits; 0 = inactive; - = no result given. Rows were chosen to be rich in hits. Some 4.2% of all compounds tested hit in one or more screens of this group. Unless noted, no stated cut-off is given here; in the data, active means inhibition above about 30%; inactive means the rest.

SMILES	GDH-TPI counter	Mtb FBA inh	CCHFV vOTU inh	RecA splice inh	GFP chromophore
COc1ccccc1CNC(=O)N1CCN(Cc2nc3ccccc3c(=O)[nH]2)CC1	-	-	0	-	-
Clc1ncnc2scc(C3COc4ccccc4O3)c12 (centres undefined)	0	0	0	67	20
CCC(=O)OCCNc1cc(Sc2nccn2C)c2nonc2c1[N+](=O)[O-]	0	0	0	87.2	4.79
COC(=O)c1c(-c2ccc(S(C)(=O)=O)cc2)sc2ccc(OC)cc12	0	0	0	-	-
Cc1oc2c(c1C(=O)NCc1cccnc1)C(=O)c1ccccc1C2=O	-	-	-	74.7	0.623
COc1ccccc1C(=O)N/N=C(\C)CC(=O)Nc1ccccc1NC(C)=O	0	0	0	0	-
COc1ccccc1NC(=O)COC(=O)c1ccc2c(c1)OCCO2	0	0	0	-	-
COc1ccccc1/C=C/C(=O)OCC(=O)N1c2ccccc2CC1C (centres undefined)	0	0	0	-	-
O=C(CCl)N(CCc1ccccc1)CCc1ccccc1	0	0	0	73.8	20.1
Nc1ccc(C(=O)N/N=C/c2ccc(N3CCOCC3)s2)cc1	0	0	0	-	-
O=S(=O)(c1ccccc1)N1N=C(c2ccccc2)CC1c1ccccc1 (centres undefined)	0	0	0	0	-
COc1ccc(C2=NN(c3nc(C)cc(C)n3)C(=O)C2)cc1	0	0	0	78.3	6.87
COC(=O)c1ccc(CNC(=O)COC(=O)c2ccccc2-c2ccccc2)cc1	0	0	0	0	-
Oc1cccc(C=Nc2cccc3ccccc23)c1O	0	0	0	31	15
NC(=O)N/N=C/c1ccc([N+](=O)[O-])o1	0	0	0	-	-
O=C(OCC(=O)N1CCc2ccccc21)c1ccccc1	0	0	0	0	-
COc1ccc(Cc2c(-c3cccc(Cl)c3)nc3ccc(C)cn23)c(C)c1	-	0	0	-	-
COc1ccc2nc(C)cc(Sc3nc4ccccc4s3)c2c1	0	0	0	37.8	24.1
CN(C)C(C(=O)NC1CCCCC1)c1ccc(Cl)cc1 (centres undefined)	0	0	0	0	-
COc1ccccc1C(=O)Nc1cc2c(ccc3ccccc32)oc1=O	-	-	-	0	-
COc1ccc2c(c1)CCCC21NC(=O)N(CC(=O)NCc2cccs2)C1=O (centres undefined)	0	0	0	-	-
Cc1ccc(C)c(NC(=O)CSc2n[nH]c(-c3ccccn3)n2)c1	0	0	0	51	0
O=C(CCN1C(=O)c2ccc(Br)cc2C1=O)NC1CCCCC1	0	0	0	0	-
c1ccc(C2[C@H]3CN(Cc4cccnc4)[C@H](c4ccccc4)C34CC2(c2ccccc2)C4)cc1 (some centres undefined)	0	0	0	0	-
COc1ccc(N2C(N)=NC(N)=NC2(C)C)cc1	0	0	0	-	-
SMILES	GDH-TPI counter	Mtb FBA inh	CCHFV vOTU inh	RecA splice inh	GFP chromophore
O=C(CCNc1n[nH]c(=O)[nH]c1=O)N/N=C/c1ccccc1Br	0	0	0	0	-
CC(CNc1ccccc1O)C(=O)O (centres undefined)	0	0	0	50.4	17.4
COc1ccc(S[C@]2(C(=O)N3CCCC3)CC(=O)N(c3ccccc3OC)[C@@H]2c2ccc(OC)cc2)cc1	-	-	0	-	-
C/C(=N\NC(=O)CC#N)c1cc2ccccc2oc1=O	0	0	0	86	13
Cc1nc(Nc2ccc(O)cc2)c2c3c(sc2n1)CCCC3	0	0	-	30.2	0
CCCCCCN(C(=O)CCl)c1ccccc1	0	0	0	54.3	19.4
O=C(NC1CCCC1)C(c1ccc(Cl)cc1)N(Cc1ccc(F)cc1)C(=O)CCl (centres undefined)	0	0	-	67.1	2.71
Cc1ccc(CNC(=O)c2ccc3c(=O)n4c(-c5ccc(C)cc5)csc4nc3c2)cc1	0	0	0	0	-
COc1ccc(NC(=O)C(c2ccc(C#N)cc2)n2c(=O)c(-c3ccco3)nc3ccccc32)cc1 (centres undefined)	-	-	0	-	-
C=CC[C@H](CC(=O)N(CCO)Cc1ccccc1)C(=O)N[C@H](COC(=O)[C@@H](CC=C)CC(=O)OC(C)(C)C)Cc1ccccc1	0	0	0	-	-
O=C(NC1CCCC1)C(c1ccc(F)cc1)N(Cc1ccc(Cl)cc1)C(=O)CCl (centres undefined)	0	0	0	59.1	6.99
CC1=C(C#N)C(c2cccnc2)C2=C(N1)c1ccccc1C2=O (centres undefined)	0	0	0	0	-
CC1=C(C(=O)Nc2ccccc2C(=O)NCc2ccccc2)SCCO1	0	0	0	0	-
S=C1NCCC12C(=S)Nc1ccccc12 (centres undefined)	0	0	0	37	0
COc1cc(OC)c(/C=N/N2CCN(c3ccccc3OC)CC2)c(OC)c1	0	0	0	0	-
O=C(CCl)N(c1ccccc1)c1ccccc1	0	0	0	79.5	21.6
Nc1ccc2ncccc2c1	0	0	0	70.1	16
COc1cc(C2(c3ccc(O)c(OC)c3)C(=O)Nc3c(Br)cc(Br)cc32)ccc1O	0	0	0	49	12
CC(=O)c1c(C)nc(-c2ccc(Cl)cc2)nc1N=CN(C)C	0	0	0	0	0
CCCCCCCCN1CN2Cc3cc(OC)ccc3C2CS1(=O)=O (centres undefined)	-	-	0	-	-
CC(C)(C)C(=O)Nc1ccc(N=Nc2ccccc2)cc1	0	0	0	35.2	8.74
Cc1coc2c(C)c3oc(=O)c(CC(=O)N[C@@H](CC(C)C)C(=O)O)c(C)c3cc12	0	0	0	0	-
CCOC(=O)C1=C(COC(=O)Cc2c(F)cccc2Cl)NC(=O)NC1C (centres undefined)	0	0	0	-	-
Cc1[nH][nH]c(=O)c1C(c1cc([N+](=O)[O-])ccc1O)c1c(C)[nH][nH]c1=O	0	0	0	96.3	0.53
Cc1ccc(N(NC(=O)C(O)(c2ccccc2)c2ccccc2)C(=O)CCl)cc1	0	0	0	65.7	7.34
SMILES	GDH-TPI counter	Mtb FBA inh	CCHFV vOTU inh	RecA splice inh	GFP chromophore
CC(C)Nc1ccc(Nc2ccccc2)cc1	0	0	0	36.2	0
O=c1c(Cl)c(Cl)cnn1Cc1ccccc1Cl	-	-	0	38.2	20.1
O=c1nc(-c2ccccc2)c2ccccc2[nH]1	0	0	0	-	-
O=C(CCl)N1CCCC1c1ccc2c(c1)OCCO2 (centres undefined)	0	0	0	73.6	33
O=C(NCc1ccc2c(c1)OCO2)c1nc(S(=O)(=O)Cc2ccccc2)ncc1Cl	0	0	0	53	14
CCCCCCCCCCOC(=O)Cn1c(COc2cccc(C)c2)[n+](C)c2ccccc21	0	0	0	55	9.4
COC(=O)[C@]12C[C@H](CC(=O)NCc3ccccc3)C(=O)N(Cc3ccco3)C1=C[C@H](COCc1ccccc1)O[C@@H]2C	-	-	0	-	-
c1ccc(CNc2nc(NCc3ccccc3)c3ccccc3n2)cc1	0	0	-	60	23
CCCC[C@H]1C2CC(OC(=O)Nc3ccc(C)cc3)C(C2)[C@H]2CCCCN21 (some centres undefined)	-	-	0	-	-
COc1ccc(-c2ccc(CCC(=O)O)n2NC(N)=O)cc1	0	0	0	0	-

Bioassay records (PubChem BioAssay)
